Compound activity deposited in PubChem by several laboratories.
CYP2C19 activ: increases human CYP2C19 enzyme activity; activation factor at 5 µM; P33261; 96,000 tested, under 10 active; AID 1025; recombinant CYP2C19, luciferin-H EGE luminescence; stronger effect = higher value; 0 = fully inhibited enzyme, 1 = untreated enzyme;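 active means activation factor of at least 2 at 5 µM in the primary screen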
CYP2C9 inhib: human CYP2C9 inhibition | inhibition, % at 5 µM | P11712 | AID 777 | CYP2C9 Supersomes, luciferin-H conversion, luminescence | actives 20% (n = 96,000);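 active means blocking of liver enzyme CYP2C9 beyond about 50% at 5 µM, limit read from the data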
Target sequence (P11712 whole entry, looked up): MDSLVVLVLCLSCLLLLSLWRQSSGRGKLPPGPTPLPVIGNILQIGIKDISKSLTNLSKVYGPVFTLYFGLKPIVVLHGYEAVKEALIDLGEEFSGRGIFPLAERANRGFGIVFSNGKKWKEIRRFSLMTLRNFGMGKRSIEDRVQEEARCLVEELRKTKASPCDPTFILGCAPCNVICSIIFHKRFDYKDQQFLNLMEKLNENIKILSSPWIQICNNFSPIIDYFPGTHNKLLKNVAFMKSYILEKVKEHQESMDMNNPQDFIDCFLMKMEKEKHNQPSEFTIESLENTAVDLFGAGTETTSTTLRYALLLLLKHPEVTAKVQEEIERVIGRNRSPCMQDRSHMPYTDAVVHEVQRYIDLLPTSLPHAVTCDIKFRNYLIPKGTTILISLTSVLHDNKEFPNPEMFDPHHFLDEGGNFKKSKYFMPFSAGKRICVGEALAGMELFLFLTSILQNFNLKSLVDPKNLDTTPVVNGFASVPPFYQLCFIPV
CYP2C19 inhib: blocks human cytochrome P450 2C19; P33261; CYP2C19 Supersomes, luciferin-H EGE luminescence, 30 min; inhibition, % at 5 µM; actives 21% (n = 96,000);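 active means CYP2C19 inhibition above a set limit at 5 µM in the primary screen, cut at about 50% in these data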
CYP2C9 act: increases human cytochrome P450 2C9 activity; AID 1024; activation factor at 5 µM; recombinant CYP2C9, luciferin-H conversion, luminescence; stronger effect = higher value; factor 1 = untreated enzyme, 0 = blocked; actives 1.4% (n = 96,000);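 active means activation factor of 2 or more for CYP2C9 at a 5 µM dose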
F-actin modifier: alters cytoskeleton assembly in HUVEC cells. inhibition, % at 2 µM. actives 0.18% (n = 91,000). AID 836. HUVEC TNFa F-actin phalloidin imaging, high content;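 active means inhibition above the batch mean plus 3 SD and confirmed as a hit by visual image inspection, cut at about 30% in these data, passing the limit was not always enough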
E-sel TNF inh: blocks E-selectin expression induced by TNF alpha; actives 0.71% (n = 120,000); HUVEC TNFa-induced E-selectin immunofluorescence, high content; inhibition, % at 2 µM;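 active means inhibition above the batch mean plus 3 SD, and confirmed as a hit on visual image review, cut at about 43% in these data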
Of the large screens only hits and unclear results are named; the others gave an inactive call. Rows were chosen to be rich in hits. Some 22% of all compounds tested hit in one or more screens of this group.

N=c1c2c(-c3ccccc3)c(-c3ccccc3)n(Cc3ccco3)c2ncn1Cc1ccco1	CYP2C9 inhib 83, CYP2C19 inhib 66 (no result: F-actin modifier)
CS(=O)(=O)N(CC(=O)Nc1ccc(CC#N)cc1)c1ccc(C23CC4CC(CC(C4)C2)C3)cc1	CYP2C9 inhib 59
Cc1cccc(NC2=NCC(=O)N2CCc2ccccc2)c1	none
CCC(SCC(=O)OC)C(=O)Nc1nnc(C(C)C)s1 (stereo not drawn)	E-sel TNF inh 67
CC(=O)Nc1ccc(S(=O)(=O)N2CCN(c3ccc(C)c(Cl)c3)CC2)cc1	CYP2C9 inhib 53
O=C(c1ccccc1F)N1CCN=C1SCc1cccnc1	CYP2C19 inhib 82
CCC(C)[C@H](NC(=O)OC(C)(C)C)C(=O)N/N=C/C1=Cc2ccccc2OC1 (stereo partly drawn)	none
N#Cc1ccccc1OCCN1C(=O)c2ccccc2C1=O	CYP2C9 inhib 60, CYP2C19 inhib 82
O=C(Cc1ccccc1)Nc1ccc(N2CCOCC2)cc1N1CCOCC1	none (no result: F-actin modifier)
CCOC(=O)N1CCN(c2nc(C)cc(C(F)(F)F)n2)CC1	CYP2C19 inhib 66 (no result: F-actin modifier)
CSc1ccccc1C(=O)NCc1ccc2c(c1)OCO2	CYP2C19 inhib 94 (no result: F-actin modifier)
O=c1[nH][nH]c(C(F)(F)F)c1C=NCc1cccc(Cl)c1	CYP2C19 inhib 68
O=C(NCCCn1ccnc1)c1nn2c(C(F)(F)F)cc(-c3ccc(Br)cc3)nc2c1Cl	none (no result: CYP2C19 activ, CYP2C9 inhib, CYP2C19 inhib, CYP2C9 act, F-actin modifier)
CCn1c(-c2ccccc2)c(C(=O)O)c2ccccc21	none
Cn1c(=O)c2cn(Cc3ccc(Cl)cc3)cc2n(C)c1=O	CYP2C9 inhib 58, CYP2C19 inhib 63
COc1cccc(-n2c(CNC(=O)OC(C)(C)C)n[nH]c2=S)c1	none
COc1ccc(/C=C/C(=O)Nc2cc(C)nn2-c2nc3ccccc3[nH]2)cc1	none (no result: CYP2C19 activ, CYP2C9 inhib, CYP2C19 inhib, CYP2C9 act, F-actin modifier)
COC(=O)c1ccc(CSc2nnc(NCc3ccccc3)s2)o1	none (no result: E-sel TNF inh)
O=C1Cn2c(nc3ccccc32)-c2ccccc2N1	none (no result: F-actin modifier, E-sel TNF inh)
O=C(NCCc1ccccc1)c1cc(S(=O)(=O)N2CCOCC2)ccc1F	CYP2C9 inhib 54
CC(C)C1C(C#N)=C(N)Oc2n[nH]c(-c3ccc4ccccc4c3)c21 (stereo not drawn)	none
O=C(O)C1CC=CCC1C(=O)Nc1cccc(Cl)c1 (stereo not drawn)	none
CC1=CCC(C(=O)O)(C(=O)N/N=C/c2cccs2)C(c2ccc(Cl)cc2)C1 (stereo not drawn)	none
O=C1CCCc2ccccc2N1Cc1cccc(Cl)c1	CYP2C9 inhib 72.5, CYP2C19 inhib 83.6
COc1ccc(CNC(=O)c2ccccc2SC)cc1	CYP2C19 inhib 90
COc1ccccc1N1CCN(c2nc3ccccc3nc2C(C#N)C(=O)OC(C)C)CC1 (stereo not drawn)	CYP2C9 inhib 66
CCn1c(Sc2ccc(N)cc2Cl)nc2ccccc21	CYP2C19 inhib 87, CYP2C9 act 2.3
CN1C(=O)C2(c3ccccc31)N(C)CC(c1ccccn1)C21SC(=S)N(Cc2ccco2)C1=O (stereo not drawn)	none
O=C(Cc1cccs1)NCc1ccccc1F	CYP2C19 inhib 70.6
COc1ccc(NC(=O)N2CCCC(c3nc(-c4ccc(C(C)C)cc4)no3)C2)cc1 (stereo not drawn)	CYP2C9 inhib 67
Cc1nn(Cc2ccc(Cl)c(Cl)c2)c(C)c1NC(=O)c1cc(-c2ccc3c(c2)OCO3)on1	CYP2C9 inhib 66 (no result: E-sel TNF inh)
Cc1ccc(CN2CCN(c3ccccn3)CC2)s1	CYP2C9 inhib 50.2, CYP2C19 inhib 89.9
Cc1ccc(C(C)C)cc1S(=O)(=O)NCc1cccnc1	CYP2C9 inhib 61.6, CYP2C19 inhib 78.1
O=c1c2ccccc2c(-c2ccccc2)nn1Cc1ccc(Cl)cc1	CYP2C9 inhib 58.1, CYP2C19 inhib 66.2
COc1ccc(OC)c(-n2c(SCC(=O)Nc3cc(C)on3)nnc2-c2c[nH]c3ccccc23)c1	CYP2C9 inhib 68, CYP2C19 inhib 84 (no result: F-actin modifier, E-sel TNF inh)
CCC(CO)NCc1ccc(-c2ccccc2)cc1 (stereo not drawn)	none (no result: CYP2C19 activ, CYP2C9 inhib, CYP2C19 inhib, CYP2C9 act, F-actin modifier)
COc1ccc(C2=NOC(CN3C(=O)c4ccccc4S3(=O)=O)C2)cc1 (stereo not drawn)	CYP2C9 inhib 89, CYP2C19 inhib 76
CCn1c(-c2ccccc2Cl)nn(CC(=O)Nc2cc(Cl)ccc2Cl)c1=S	CYP2C19 inhib 89
O=C(COC(=O)c1ccc(S(=O)(=O)NCc2ccco2)cc1)NC1CCCCCC1	none
CCC(C(=O)c1ccc(O)cc1)c1ccccc1 (stereo not drawn)	CYP2C19 inhib 52
CCn1c(-c2cccnc2Cl)nc2ccccc21	none
CCC[C@@H]1C[C@@H](C(=O)N[C@@H](C2O[C@H](SC)[C@H](O)[C@@H](O)[C@H]2O)[C@H](C)Cl)N(C)C1 (stereo partly drawn)	none (no result: CYP2C19 activ, CYP2C9 inhib, CYP2C19 inhib, CYP2C9 act, F-actin modifier)
O=C(CSc1nnnn1-c1cccc2c1CCCC2)N1CCCC1	none (no result: CYP2C19 activ, CYP2C9 inhib, CYP2C19 inhib, CYP2C9 act)
O=C(CNS(=O)(=O)c1ccccc1)N/N=C\c1ccc(Cl)cc1	none (no result: CYP2C19 activ, CYP2C9 inhib, CYP2C19 inhib, CYP2C9 act, F-actin modifier)
O=C(c1cnn2c(C(F)(F)F)cc(-c3ccco3)nc12)N1CCCCCC1	none (no result: E-sel TNF inh)
Cc1ccc(CSCC(=O)N/N=C/c2sccc2C)cc1	CYP2C19 inhib 83
Cn1c(=O)c2c(nc(-c3ccccc3)n2C)n(Cc2ccccc2)c1=O	none (no result: CYP2C19 activ, CYP2C9 inhib, CYP2C19 inhib, CYP2C9 act, F-actin modifier)
O=C(/C=C/c1ccc(OC2CSC2)cc1)c1ccccc1	CYP2C19 inhib 61
Cc1c(-c2ccccc2)[n+](=O)c(-c2ccco2)c(C)n1[O-]	CYP2C19 inhib 87
Clc1ccc(Cn2ncc3c(NCc4ccco4)ncnc32)c(Cl)c1	CYP2C9 act 2.8
Cc1ccsc1C(=O)Nc1ccc(C(=O)O)cc1	CYP2C9 inhib 57, CYP2C19 inhib 92
CN(C)CCCNC(CC(=O)Nc1cccc([N+](=O)[O-])c1)C(=O)O (stereo not drawn)	none (no result: CYP2C19 activ, CYP2C9 inhib, CYP2C19 inhib, CYP2C9 act, F-actin modifier)
Cc1ccc(S(=O)(=O)N2CCC(C(=O)Nc3nnc(C4CCCC4)s3)CC2)cc1	none
CC1(C)CC(N=c2cc(-c3ccccc3)oc3ccc(Cl)cc23)CC(C)(C)N1	none (no result: CYP2C19 activ, CYP2C9 inhib, CYP2C19 inhib, CYP2C9 act, F-actin modifier)
CCCNS(=O)(=O)c1ccc(OCC(=O)Nc2ccc3c(c2)OCCO3)cc1	CYP2C9 inhib 70.3
C=CCn1c(SCc2ccccc2)nc(O)cc1=O	none (no result: E-sel TNF inh)
O=S(=O)(NCc1cccnc1)c1ccc(Cl)c(Cl)c1Cl	CYP2C19 inhib 87.8 (no result: F-actin modifier, E-sel TNF inh)
O=C1c2ccccc2C(=O)N1CC(O)COCc1ccccc1 (stereo not drawn)	CYP2C19 inhib 81.3 (no result: E-sel TNF inh)
O=C(O)c1ccccc1C1=Nc2ccc(O)cc2Oc2cc(O)ccc21	none (no result: E-sel TNF inh)
O=C(O)c1n[nH]c2c1CCCCC2	none
[O-]/C(=C(\C(=S)Nc1ccc(SC(F)F)cc1)[n+]1ccccc1)c1ccc(Cl)cc1Cl	none (no result: CYP2C19 activ, CYP2C9 inhib, CYP2C19 inhib, CYP2C9 act, F-actin modifier)
CC(=O)Nc1ccc(S(=O)(=O)N2CCCN(S(=O)(=O)c3ccc(NC(C)=O)cc3)CC2)cc1	CYP2C9 inhib 61
O=C(CCn1c(=O)sc2ccccc21)NCc1ccccc1	CYP2C19 inhib 80
